In PubChem BioAssay AID2254 (The Scripps Research Institute Molecular Screening Center, 2010):

assay: RBBP9 hydrolase inhibition, IC50 by ABPP – biochemical, gel-based ABPP, late-stage follow-up (AID 2254); details: fluorophosphonate probe labeling of RBBP9; call rule not given here

IC50, inactive:
C/C(=N\OC(=O)C1CCCCC1)c1nccs1 > 100 µM
CC1=CC(=NOC(=O)/C=C/c2ccccc2)C=C(C)C1=O > 100 µM
COc1ccc(C(=O)O/N=C(\C)c2nccs2)cc1 > 100 µM
C/C(=N\OC(=O)c1ccc(F)cc1)c1nccs1 > 100 µM
COc1ccc(C(=O)ON=C2C=C(C)C(=O)C(C)=C2)cc1 > 100 µM
C/C(=N\OC(=O)c1ccc(Cl)cc1)c1nccs1 > 100 µM
C/C(=N\OC(=O)c1ccccc1)c1nccs1 > 100 µM
